Screens deposited in PubChem by The Scripps Research Institute Molecular Screening Center.
Shown are actives, neighbours in structure and some others; about 3.5% of the full set was active somewhere.
FBW7 activator – activators of human E3 ligase FBW7; Q969H0; AlphaScreen FBW7–phospho-cyclin E peptide binding, activator screen; 650,000 tested, 0.13% active; normalized activity (activation), % at 26.1 µM; in the data active = normalized activity above about 1.9%;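 note: purified mutant Fbw7 with reduced substrate affinity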
TEAD-YAP block – TEAD-YAP interaction inhibition. HEK-TIYL cells, TEAD-Gal4/YAP UAS-luciferase luminescence. inhibition, % at 9.12 µM. 640,000 tested, 1.4% active; in the data active = inhibition above about 32%;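 note: 0% = median of test compound wells and 100% = reference inhibitor wells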
MITF inh – inhibitors of human MITF; O75030; AlphaScreen MITF homodimerization, bead proximity signal; inhibition, % at 2.6 µM; 650,000 tested, 0.91% active; AID 1259374; in the data active = inhibition above about 50%;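 note: 0% = vehicle wells with protein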
Target sequence (O75030 whole entry, looked up): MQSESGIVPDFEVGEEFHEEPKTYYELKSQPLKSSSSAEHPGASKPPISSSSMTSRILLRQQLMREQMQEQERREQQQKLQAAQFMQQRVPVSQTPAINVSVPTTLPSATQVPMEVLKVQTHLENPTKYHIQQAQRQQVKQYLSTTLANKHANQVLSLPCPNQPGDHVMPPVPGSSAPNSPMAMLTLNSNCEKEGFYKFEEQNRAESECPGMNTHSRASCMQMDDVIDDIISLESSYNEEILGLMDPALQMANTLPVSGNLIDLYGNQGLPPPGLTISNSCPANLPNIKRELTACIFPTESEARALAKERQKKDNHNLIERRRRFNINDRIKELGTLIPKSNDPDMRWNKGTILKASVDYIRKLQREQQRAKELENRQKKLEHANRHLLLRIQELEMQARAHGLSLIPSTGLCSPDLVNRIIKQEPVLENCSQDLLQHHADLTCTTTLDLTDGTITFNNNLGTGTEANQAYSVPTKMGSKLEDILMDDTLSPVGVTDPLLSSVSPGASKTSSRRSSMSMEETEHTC
GPR151 activ – activates the human receptor GPR151; PathHunter beta-arrestin GPR151 cells, luminescence; Q8TDV0; 650,000 tested, 1% active; activation, % at 11.2 µM; in the data active = activation above about 4.9%;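 note: 0% = median of compound wells and 100% = cells with positive control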
GPR151 conf act – confirmation of human GPR151 activators | shares compounds with GPR151 activ | GPR151 PathHunter beta-arrestin cells, luminescence, 90 min; % of EA-reagent control over plate median | activation, % at 11.2 µM | 6,700 tested, under 10 active | AID 1508609;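 active = mean percent activation across replicates above the confirmation screen cutoff of 4.91%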
GPR119 ag – GPR119 activation, counter-screen for GPR151 activators; shares compounds with GPR151 activ; GPR119 PathHunter beta-arrestin cells, luminescence, 90 min; 0 = compound-well median, 100 = enzyme-acceptor control; activation, % at 11.2 µM; 6,700 tested, 0.3% active;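 active = mean percent activation in the counterscreen above 29.09%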;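 note: counterscreen on off-target GPR119 to flag nonselective hits from the GPR151 activator screen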
Active calls of the source: *; . = no result shown.

SMILES	FBW7 activator	TEAD-YAP block	MITF inh	GPR151 activ	GPR151 conf act	GPR119 ag
CC(=O)N1CCc2cc(Br)cc(S(=O)(=O)Nc3cccc(Cl)c3)c21	-0.1	4.2	-10.9	-0.6	.	.
CC(=O)Nc1ccc(NC(=S)NC(=O)c2ccccc2[N+](=O)[O-])cc1	-0.1	-19.8	-20.9	6.4*	0.0	16.4
COC(=O)COc1ccc(/C=C(/C#N)c2ccc([N+](=O)[O-])cc2)cc1Br	-0.1	11.3	3.4	7.2*	0.2	-0.3
Cc1c(N2C(=O)c3ccc(Br)cc3C2=O)c(=O)n(-c2ccccc2)n1C	-0.1	-5.0	2.5	5.2*	-0.3	-3.9
COCCNC(=O)c1cc2c(=O)oc3ccc(C)cc3c2s1	-0.3	1.6	3.0	-0.3	.	.
COc1ccc(OC/C(O)=C(\C#N)c2nc3ccccc3[nH]2)cc1	-0.6	-0.3	7.4	0.5	.	.
CN1CCN(C(=O)c2ccc(-c3nc(NCCN4CCOCC4)c4ncn(-c5ccsc5)c4n3)cc2)CC1	-0.1	23.1	16.0	-2.1	.	.
O=S(=O)(c1ccc(C(F)(F)F)cc1)N1CCC(c2nc3ccccc3[nH]2)CC1	1.0	4.5	-5.5	-0.4	.	.
COc1ccc(OCc2cc(C(=O)N[C@H]3CCCCNC3=O)no2)c(Cl)c1	-0.1	-47.1	0.5	5.0*	-0.3	-0.1
NNC(=O)c1cn(-c2ccccc2)nc1-c1ccccc1	0.7	3.0	22.8	-0.9	.	.
COc1ccc(/C=C/CN2CCc3nnc(CCNC(=O)C4CCC4)n3CC2)cc1	0.0	-0.1	-3.9	-0.7	.	.
CCCCC1=CC2=CC(=O)C(C)(OC(=O)CCc3ccccc3)C(=O)C2=CO1 (centres undefined)	-0.1	.	3.1	8.4*	0.1	4.1
COc1ccc(N2CC(NC(=O)Nc3ccccc3C(N)=O)CC2=O)cc1OC (centres undefined)	0.0	-6.1	-13.4	5.4*	1.3	-1.8
CCOc1cccc(CN2CCC(C(=O)NCc3ccccn3)CC2)c1O	-0.1	8.1	53.6*	8.7*	-1.0	-2.6
CC1CCCCN1Cc1ccc(C(=O)NCc2cnc3ccccc3c2)c(=O)[nH]1 (centres undefined)	0.1	18.9	-1.5	10.8*	0.7	7.0
O=C(CSc1nc(O)cc(=O)n1-c1ccccc1)c1ccccc1	0.0	9.3	11.3	0.8	.	.
COCc1c(C(=O)N/N=C\c2ccc(O)cc2O)nnn1-c1nonc1N	0.0	19.3	34.2	2.1	.	.
COc1cccc2sc(=NC(=O)c3cccc4ccccc34)n(C)c12	0.9	1.7	6.7	-0.8	.	.
COc1ccccc1NC1CC(=O)N(c2ccc(Br)cc2)C1=O (centres undefined)	0.0	6.4	-4.7	0.3	.	.
CCC(=O)Nc1nc2c(OC)ccc(OC)c2s1	-0.1	11.8	4.6	5.0*	-0.6	2.4
CN(CCO)c1ncnc2sccc12	0.0	5.9	-1.5	6.6*	0.4	4.1
CC(=O)N1CCC(c2[nH]ncc2-c2cc(C)no2)CC1	0.1	-7.0	-17.4	1.1	.	.
CC1CCCC(NC(=O)c2ccc3c(=O)n(-c4cccc(C(F)(F)F)c4)c(=S)[nH]c3c2)C1C (centres undefined)	0.7	6.1	17.8	-0.2	.	.
CCCCCCCC/C=C\CCCCCC(=O)O	.	.	9.0	8.7*	-0.1	6.7
CC(C)CNC(=O)NC(=O)COC(=O)c1ccccc1N=Nc1ccc(O)cc1	0.6	4.5	14.7	5.9*	1.0	6.3
SMILES	FBW7 activator	TEAD-YAP block	MITF inh	GPR151 activ	GPR151 conf act	GPR119 ag
CC(C)OC(=O)c1ccccc1[N+](=O)[O-]	0.3	0.4	21.2	0.5	.	.
COc1cc2ccccc2cc1C(=O)OCC(=O)NC12CC3CC(CC(C3)C1)C2	0.0	10.2	-10.9	-0.1	.	.
COc1cccc(/C=C2\SC(=S)N(C)C2=O)c1O	0.0	-42.2	-68.6	-0.4	.	.
Cc1ccc(/C=C2\C(=O)NC(=O)N(c3ccc(F)cc3)C2=O)o1	-0.1	1.9	0.3	1.2	.	.
O=c1c(NC2CC2)c(N2CCN(c3ccc4cccc(-c5ccccc5F)c4n3)CC2)c1=O	-0.2	60.2*	2.6	5.3*	1.3	31.0*
O=C(O)c1ccccc1	0.0	-1.1	-4.3	-0.2	.	.
O=C(COc1ccc(Cl)cc1Cl)NCc1ccco1	-0.2	-53.1	13.3	-0.2	.	.
Cc1ccc(OCCNC(=O)c2ccc(Br)cc2)cc1	-0.1	1.3	-2.3	3.8	.	.
COc1ccc(C(=O)NCCC(=O)NCC2CCCO2)cc1OC (centres undefined)	-0.2	-8.2	-4.2	5.7*	0.0	8.8
COc1ccc(CCNC(=O)NC2CC(=O)N(c3ccccc3)C2)cc1 (centres undefined)	-0.2	0.4	-1.9	6.1*	-0.5	2.8
c1ccc2c(c1)n(CCN1CCCCC1)c1ncnn21	0.1	-5.2	11.8	-0.4	.	.
Cc1ccc(C(=O)NC(C(=O)O)C(C)C)cc1 (centres undefined)	0.1	9.3	9.0	7.8*	0.1	-3.0
CCN(CC)c1ccc(/C=C2/C(=O)NC(=O)N(Cc3ccc(F)cc3)C2=O)cc1	-0.8	6.4	2.8	10.7*	0.6	-0.5
Nc1ccc2c(c1)S(=O)(=O)c1cc(N)ccc1O2	-0.1	-59.2	2.7	7.4*	0.3	-5.9
COc1cc(/C=C(/C#N)C(=O)Nc2cccc(C)c2)cc(Br)c1O	-0.2	3.1	-4.3	-1.5	.	.
CC(C)c1nnc(-c2cc3ccccc3n2Cc2ccccc2)o1	-0.2	-6.3	-11.2	5.6*	-1.3	-13.1
N#Cc1ccc(NC(=O)CSc2nc3ccc([N+](=O)[O-])cc3s2)cc1	-0.1	3.7	14.3	1.0	.	.
COc1ccc(C)cc1S(=O)(=O)N(CC(=O)N1CCOCC1)Cc1ccccc1	0.2	3.0	8.9	12.1*	-0.6	-4.7
COc1ccc(/C=C/C(=O)Nc2cc([N+](=O)[O-])ccc2OC)cc1Br	-0.1	2.9	15.3	5.4*	1.1	0.2
CCOc1ccccc1OCCN[C@H](C)Cc1ccc(OC)c(S(N)(=O)=O)c1	0.1	-1.9	-16.1	6.8*	0.0	0.3
O=C1CCN(C(=O)c2cc(C3CC3)[nH]n2)CCN1CCOc1ccccc1	0.0	7.2	5.5	0.8	.	.
O=C1CC(c2nnc(Cc3ccccc3Cl)o2)CN1c1ccccc1 (centres undefined)	-0.1	5.8	-12.3	5.5*	-0.5	-10.3
Cc1sc2nc(C(C)C)n3c(=O)n(CCN4CCCC4)nc3c2c1C	-0.4	8.0	-2.3	11.2*	0.1	3.3
Cc1ccc(CSc2nc3[nH]ncc3c(=O)n2-c2cccc(C)c2)cc1	-0.1	-10.2	4.3	9.0*	0.5	9.9
O=C(O)CNc1ncnc2ccc(Br)cc12	-0.1	3.3	12.7	-0.7	.	.
COc1ccccc1CNC(=O)c1ccc(CNc2c(N3CCCC3)c(=O)c2=O)cc1	0.2	4.9	10.1	4.9*	-1.0	-12.5
